We go through 40 sequences from the supplement of paper PMC6555819.

The subject of this assay is VDR:RXRa (NR concentration 270 nM, RXRa partner concentration 90 nM). Briefly: PBM binding z-score (relative to random genomic background probes); higher = stronger binding; sequences stand for … in GC…GCGATTGACAGCGTAGAATGAAGG
Here is the method: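 Protein-binding microarray (Agilent 4x180K custom design, double-stranded 60-nt probes: 5' GC cap, 34-nt variable region, 24-nt constant primer region; full probe sequence given). Purified or IVT nuclear receptor:RXRα heterodimers (3:1 NR:RXRα, mostly 270:90 nM) or homodimers were incubated for 1 h in PBS with 2% milk and no ligand, then detected with Alexa488 antibodies. Fluorescence from o1-orientation probes (~5 replicates averaged) was converted to z-scores against 500 random hg19 background probes. Variable regions are seed direct-repeat (DR0–DR5) sites, all their single-nucleotide variants and half-site ablations.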
GCTAGCAGGCCATTTGGGACACTCAATGACGGGC displayed a PBM binding z-score of -0.447. Next, TGTCAAAGTTTAAAGGTAACGTAAGTATCCACAC: 1.33; CTCGAAAGGTCGTGCTCAGGTAAGTATACCAAAC: 3.36. Consider ATCGAAAGGTAGTGAGGTGAGTATACAGAAAGGC, for which the PBM binding z-score is -0.165.

The sequence AGTCAAGGTTCATCTAGGTAACGTAAGATATGCT yielded a PBM binding z-score of 4.56.

With AGAATGAGGTTAAGATCAGTGAAACAGAATACAT, the PBM binding z-score is 1.47. ATCTCTAGGTAACAAGTTCAGTGTAAGAGAGGAC displayed a PBM binding z-score of 2.3. Take TAGCCTAGGTCAGATCGGGCAAGTATACGCTATA: the PBM binding z-score was 0.761.

For GCCTGTAGATCAAGGTTAAGAAAGACTAAGCTAA, the PBM binding z-score was determined as 0.142. Under CCTCCTGGGCCAAAAAGGTCATTGATGCCGATAA stands 4.94; under ATCTCTAAGTAACAAGTTCAGTGAAAGAGAGGAC, 1.87. With ATCTCTAGGTAAGAAGTTCAGTGAAAGAGAGGAC, the PBM binding z-score is 0.919. Consider ATCTCTAGGAAACAAGTTCAGTGAAAGAGAGGAC, for which the PBM binding z-score turned out to be 1.45. CCTAGCAGGCCAGGGTCACTGAAGCATTTCGCTT: the PBM binding z-score stood at 2.68. Next, ATATGTAGGTTATCGGGTTATTCAGTTTGCGCAT: 3.47. As to TCGCGGAGGACACGAAGGTCAGAGCTTTCCAGAG, the PBM binding z-score is 2.1. Under CGTCCCAGGTCATAGGAGGTCAGTGAAGACAGAT stands 6.01; under CCGACTGGGGCAGAGAGGTTACCATACCATCCGG, 1.73; under CAGACTAGGTCACAGAGGTCAAAGTCCGTGCGTA, 7.98.

CCTAGCAGGCCAATCTGGGTCATTCAAGGCTTGA displayed a PBM binding z-score of 1.06.

The sequence CAGCCTAGGTCAGGGCCAGTCTAGGAGGAACGTT returned a PBM binding z-score of 0.0507. Under TTACCAAGGTGAGCTGAGGTGGTTGATCCAACTC stands -0.288; under CGAACTAGGTCAGAACAGGACCGTGAAGGATGAT, -0.102; under AGAATGAGGTTATACGTAGATCAGGGATGAAAGT, 1.47. The sequence TTACCAAGTTGAAGGTCGTTGATCCCTCTGTAGA came in with a PBM binding z-score of 1.13. The sequence CCGACTGGGGGAAAGGTTACCATACTCAGTACGA yielded a PBM binding z-score of 1.79. Consider CCGACTGGGCCACGAAAGGTCATTGATTCAGTGA, for which the PBM binding z-score is 4.05. Consider CGAACTAGGTCATCCAGGACAATGAATACATTGA, for which the PBM binding z-score came to 4.99. In turn, CGAGCTAGGTCAAGGACAGTGAATCTCCGCACGC yielded a PBM binding z-score of 0.904. Under TTACCAAGGTGAAGGTCGTTGATCCCTCTGTAGA stands 1.24. TCTAGCAGGCCAGAGGGTCACTCAAGAGGTACGG displayed a PBM binding z-score of 1.28. Under TCTCGGAGGACACGATGGTCAGAGCTTTCCAGAG stands -0.133. Under CAGCCTAGGTCAGGGCCAGCATAGGAGGAACGTT stands 0.0584; under TGAATGAGGTTAAAAATCAGGGAACGTGGCGTCG, 0.855. GCGATTGGGGCAAAGCAGGTTACCATAAGGTTGG registered a PBM binding z-score of 0.27. In turn, GCGACTGGGGCATCAGTAGGTTACCATAACTTAA had a PBM binding z-score of -0.141. Next, CCTACTGGGCCACGAAAAGTCATTGATTCAGTGA: -0.413; TCTTGTAGATCAACAGGTGGTTAAGAAAGATCGA: 0.266. Take TCATATAGGTAAACAGGTGAGAGTCCGTAAGTTA: the PBM binding z-score came to 1.01. As to CCTACTGGGCCAAAGGTCATTGGTTCCAATGCTC, the PBM binding z-score worked out at 4.8.
